These results are taken from PubChem BioAssay (NCATS).

Results filed as inconclusive are left out. Entries that show only a call come without a potency. Calls of active or inactive are those of the source. Calls follow the shape of the dose curve; as a rule, active = well fitted inhibition curve with a large enough effect; inconclusive = small, poorly fitted or top-dose-only effect; inactive = flat fitted curve, though single readings scatter.

A short description of this assay: P-glycoprotein substrates identified in KB-8-5-11 adenocarcinoma cell line, qHTS therapeutic library screen (AID 1346987). Also: nearly all actives have a fitted effect of over 65% in size. In outline:
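KB-8-5-11, a colchicine-selected P-gp-overexpressing KB-3-1 subline, was grown without colchicine for the assay. Cells were seeded at 500 cells/well, dosed in concentration-response and incubated 72 h at 37 degree C, 5% CO2. Viability was read by CellTiter-Glo luminescence.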
(Quantitative high-throughput screening tests each substance at several concentrations.)

For `C[C@H]1[C@H](C)CC[C@]2(C(=O)O)CC[C@]3(C(=O)O)C(=CCC4[C@@]5(C)CC[C@H](O[C@@H]6O[C@@H](C)[C@H](O)[C@@H](O)[C@H]6O)C(C)(C)C5CC[C@]43C)[C@H]12` (stereo partly specified), the Potency entry is “inactive”.

Turning to `CC1CC(=O)[C@]2(O)C(C(=O)OCCc3ccc(O)c(O)c3)=CO[C@@H](O[C@@H]3O[C@H](CO)[C@@H](O)[C@H](O)[C@H]3O)[C@H]12` (stereo partly specified), the Potency result was “inactive”.

For `Nc1nc(COC(=O)c2ccc([N+](=O)[O-])cc2)nc(Nc2ccccc2)n1`, the Potency entry is “inactive”.

Regarding `C=C(C(=O)O)[C@H]1C[C@]2(C)C(=O)CC[C@]23O[C@H]1C[C@@H]3C`, the Potency entry was “inactive”.

Consider `COc1ccc(/C=C/C(N)=O)cc1OC`, for which the Potency result is “inactive”.

In the case of `CC1(C)C[C@H]2C=C(C=O)[C@]3(C(=O)O)C[C@]3(C)[C@H]2C1`, the Potency entry is “inactive”.

Consider `C[C@@H]1O[C@@H](OC[C@H]2O[C@@H](OCc3ccccc3)[C@H](O)[C@@H](O)[C@@H]2O)[C@H](O)[C@H](O)[C@H]1O`, for which the Potency result was “inactive”.

With `CN1CCCC1Cc1c[nH]c2ccc(CCS(=O)(=O)c3ccccc3)cc12` (stereo unspecified), the Potency entry is “inactive”.

For `COC(O)(CC(C)C)C1Oc2cc(C)[nH]c(=O)c2O1` (stereo unspecified), the Potency entry was “inactive”.

Turning to `CC(C)[C@@](O)(c1ccc2cc(OC(F)F)c(OC(F)F)cc2c1)c1cn[nH]n1`, the Potency entry is “inactive”.

Regarding `Cc1ccccc1N1CCN(S(=O)(=O)C[C@]23CC[C@H](C[C@@H]2NC(=O)[C@@H](N)CCS(C)(=O)=O)C3(C)C)CC1`, the Potency result was “inactive”.

Consider `CC1(C)CC[C@]2(C(=O)O)CC[C@]3(C)C(=CCC4[C@@]5(C)CC[C@H](O[C@@H]6O[C@H](C(=O)O)[C@@H](O)[C@H](O)[C@H]6O)C(C)(C)C5CC[C@]43C)C2C1` (stereo partly specified), for which the Potency result was “inactive”.

Take `CCC(C)C(=O)O[C@H]1[C@@H](O[C@H]2O[C@H](CO)[C@@H](O)[C@H](O)[C@H]2O)O[C@H](CO)[C@@H](O)[C@@H]1O` (stereo partly specified): the Potency result is “inactive”.

In the case of `C=C1CCC2[C@@](C)(C(=O)O)CCC[C@@]2(C)[C@@H]1CCc1ccoc1` (stereo partly specified), the Potency entry was “inactive”.

On to `CC(C(=O)Nc1cc(C#N)ccc1CCCC(=O)O)c1ccc(F)c2ccccc12` (stereo unspecified), for which the Potency entry was “inactive”.

Turning to `C=C1CC[C@@H]2C(C)(C)CCC[C@@]2(C)[C@@H]1CC/C(=C/C(=O)OC)COC(C)=O`, the Potency entry was “inactive”.
